According to PubChem BioAssay (EPA / NIEHS):
The source made the active and inactive calls. Rule for the calls: active = hit-call score of the fitted dose curve at least 0.9, where 1 is the maximum; inactive = score below 0.9.

What follows are compounds tested on Potassium channel subfamily K member 1 (KCNK1), KCNK1 (gene 3775) (assay: LTEA_HepaRG_KCNK1: Life Technologies and Expression Analysis (LTEA) Assay for Potassium channel subfamily K member 1 (KCNK1) using HepaRG (AID 2283511)). Conditions: mRNA level, 48 h; actives raise or lower the signal.
Summary of the method: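 Gain or loss of KCNK1 mRNA is the read-out, quantified by qRT-PCR against three housekeeping genes after 48 h chemical treatment of human HepaRG liver cells. Concentrations ran from 100 uM downward in half-log steps, vehicle 0.5% DMSO.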

Compound	outcome	AC50
c1ccc2n[nH]nc2c1	inactive	–
Cc1oc2c(NC(=O)c3c(Cl)cccc3Cl)cccc2c1C(C)(C)O	–	43.6 µM (active)
Cc1cc(F)ccc1-c1cc(N2CC[C@@H](O)[C@H]2CO)ncc1N(C)C(=O)C(C)(C)c1cc(C(F)(F)F)cc(C(F)(F)F)c1	inactive	–
CC(C)(c1cc(Br)c(O)c(Br)c1)c1cc(Br)c(O)c(Br)c1	inactive	–
CN1C(=O)N(c2ccccc2Br)Cc2cnc(Nc3ccc4c(c3)OCC(CO)O4)nc21 (stereo unspecified)	inactive	–
CCOC(=O)O[C@H](C)OC(=O)c1ccc2c(c1)cc(C(=O)NC1CCN(C(C)C)CC1)n2Cc1cc(-c2ccc(Cl)s2)on1	inactive	–
CCCCCCCCOC(=O)c1cc(O)c(O)c(O)c1	inactive	–
CN(C)c1ccc(C(=C2C=CC(=[N+](C)C)C=C2)c2ccc(N(C)C)cc2)cc1	–	5.1 µM (active)
COc1ccc2cc(S(=O)(=O)N[C@H](CC(=O)N[C@H](Cc3ccc(CN4[C@H](C)CCC[C@@H]4C)cc3)C(=O)N(C)C(C)C)c3ccc4c(c3)OCO4)ccc2c1	–	19.7 µM (active)
CCN(Cc1cccc(S(=O)(=O)O)c1)c1ccc(C(=C2C=CC(=[N+](CC)Cc3cccc(S(=O)(=O)O)c3)C=C2)c2ccccc2S(=O)(=O)[O-])cc1	inactive	–
Oc1ccc2ccccc2c1	inactive	–
Clc1cc(Cl)c2c(c1)N=C1CCCCCN1C2	inactive	–
CC(C)(O)c1ccc(CNC(=O)c2cccnc2Oc2ccc3nonc3c2)cc1	inactive	–
O=C(O)Cn1c(=O)n(Cc2ccc(Br)cc2F)c(=O)c2ccc(Cl)cc21	inactive	–
CC/C(=C(/CC)c1ccc(O)cc1)c1ccc(O)cc1	inactive	–
COc1cc(C(=O)NC2CCN(C)CC2)ccc1Nc1ncc2c(n1)N(C1CCCC1)CC(F)(F)C(=O)N2C	inactive	–
CCN(CC)C(=O)c1cc(S(=O)(=O)Cc2ccccc2)c(N2CCC(c3ccccc3)CC2)cc1N(CC)CCN(C)C	inactive	–
CC[C@@H]1C[C@H](N(Cc2cc(C(F)(F)F)cc(C(F)(F)F)c2)C(C)=O)c2cc(C(F)(F)F)ccc2N1C(=O)OC(C)C	inactive	–
c1ccc2ccccc2c1	inactive	–

Compound	outcome	AC50
CCCCCCCCCCCO	inactive	–
Cc1ccc(C(C)C)cc1	inactive	–
OC12N=C(c3ccccc3)SC1Cc1cc(Cl)ccc12 (stereo unspecified)	inactive	–
CN(C)C(=O)C1(N2CCCCC2)CCN(CC[C@@]2(c3ccc(Cl)c(Cl)c3)CN(C(=O)c3ccccc3)CCO2)CC1	–	14.9 µM (active)
O=CCCCC=O	inactive	–
NCc1cccc(C2CCN(C(=O)c3ccc(C#Cc4ccccc4F)o3)CC2)c1	inactive	–
COc1cccc([C@H](O)C2CCN(CCc3ccc(F)cc3)CC2)c1OC	inactive	–
CC(C)(C)c1csc(-c2cc3cc(OCc4ccccc4CC(=O)O)ccc3o2)n1	inactive	–
O=c1[nH]sc2ccccc12	inactive	–
O=c1c(-c2ccc(O)cc2)coc2cc(O)cc(O)c12	inactive	–
CCCCCCCC[Si](OCC)(OCC)OCC	inactive	–
CCCCOC(=O)CC(CC(=O)OCCCC)(OC(C)=O)C(=O)OCCCC	inactive	–
CCCCCCCCN(C)CCCCCCCC	inactive	–
CC[C@H](NC(=O)c1cc(F)ccc1NS(=O)(=O)c1cccc2cccnc12)c1ccccc1	inactive	–
CCCCCCCCCCCC[N+](C)(C)C	–	64.7 µM (active)
O=C1CCC(C2CCCCC2)CC1	inactive	–
O=C1c2ccccc2C(=O)N1CCc1noc(-c2ccc(CN3CCCCCC3)s2)n1	inactive	–
CC1=CC(=O)/C(=C(/C)O)C(=O)O1	inactive	–
CCO[Si](CCCNC(N)=O)(OCC)OCC	inactive	–

What follows are compounds tested on Keratin 19 (KRT19), KRT19 (gene 3880) (assay: LTEA_HepaRG_KRT19: Life Technologies and Expression Analysis (LTEA) Assay for Keratin 19 (KRT19) using HepaRG (AID 2283512)). Conditions: mRNA level, 48 h; actives raise or lower the signal.
Summary of the method: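 Readout is qRT-PCR of KRT19 mRNA, normalized to ACTB, GAPDH and POLR2A, from HepaRG cells treated 48 h with eight-point half-log dilutions topping at 100 uM. Activity in either direction is scored relative to 0.5% DMSO vehicle.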

Compound	outcome	AC50
c1ccc2n[nH]nc2c1	inactive	–
Cc1oc2c(NC(=O)c3c(Cl)cccc3Cl)cccc2c1C(C)(C)O	–	50 µM (active)
Cc1cc(F)ccc1-c1cc(N2CC[C@@H](O)[C@H]2CO)ncc1N(C)C(=O)C(C)(C)c1cc(C(F)(F)F)cc(C(F)(F)F)c1	inactive	–
CC(C)(c1cc(Br)c(O)c(Br)c1)c1cc(Br)c(O)c(Br)c1	inactive	–
CN1C(=O)N(c2ccccc2Br)Cc2cnc(Nc3ccc4c(c3)OCC(CO)O4)nc21 (stereo unspecified)	–	6.5 µM (active)
CCOC(=O)O[C@H](C)OC(=O)c1ccc2c(c1)cc(C(=O)NC1CCN(C(C)C)CC1)n2Cc1cc(-c2ccc(Cl)s2)on1	inactive	–
CCCCCCCCOC(=O)c1cc(O)c(O)c(O)c1	–	27.1 µM (active)
CN(C)c1ccc(C(=C2C=CC(=[N+](C)C)C=C2)c2ccc(N(C)C)cc2)cc1	–	4.74 µM (active)
COc1ccc2cc(S(=O)(=O)N[C@H](CC(=O)N[C@H](Cc3ccc(CN4[C@H](C)CCC[C@@H]4C)cc3)C(=O)N(C)C(C)C)c3ccc4c(c3)OCO4)ccc2c1	–	12 µM (active)
CCN(Cc1cccc(S(=O)(=O)O)c1)c1ccc(C(=C2C=CC(=[N+](CC)Cc3cccc(S(=O)(=O)O)c3)C=C2)c2ccccc2S(=O)(=O)[O-])cc1	inactive	–
Oc1ccc2ccccc2c1	inactive	–
Clc1cc(Cl)c2c(c1)N=C1CCCCCN1C2	inactive	–
CC(C)(O)c1ccc(CNC(=O)c2cccnc2Oc2ccc3nonc3c2)cc1	inactive	–
O=C(O)Cn1c(=O)n(Cc2ccc(Br)cc2F)c(=O)c2ccc(Cl)cc21	–	50 µM (active)
CC/C(=C(/CC)c1ccc(O)cc1)c1ccc(O)cc1	–	9.92 µM (active)
COc1cc(C(=O)NC2CCN(C)CC2)ccc1Nc1ncc2c(n1)N(C1CCCC1)CC(F)(F)C(=O)N2C	–	12.3 µM (active)
CCN(CC)C(=O)c1cc(S(=O)(=O)Cc2ccccc2)c(N2CCC(c3ccccc3)CC2)cc1N(CC)CCN(C)C	inactive	–
CC[C@@H]1C[C@H](N(Cc2cc(C(F)(F)F)cc(C(F)(F)F)c2)C(C)=O)c2cc(C(F)(F)F)ccc2N1C(=O)OC(C)C	inactive	–
c1ccc2ccccc2c1	inactive	–

Compound	outcome	AC50
CCCCCCCCCCCO	inactive	–
Cc1ccc(C(C)C)cc1	inactive	–
OC12N=C(c3ccccc3)SC1Cc1cc(Cl)ccc12 (stereo unspecified)	–	16.5 µM (active)
CN(C)C(=O)C1(N2CCCCC2)CCN(CC[C@@]2(c3ccc(Cl)c(Cl)c3)CN(C(=O)c3ccccc3)CCO2)CC1	inactive	–
O=CCCCC=O	inactive	–
NCc1cccc(C2CCN(C(=O)c3ccc(C#Cc4ccccc4F)o3)CC2)c1	–	9.92 µM (active)
COc1cccc([C@H](O)C2CCN(CCc3ccc(F)cc3)CC2)c1OC	–	15.3 µM (active)
CC(C)(C)c1csc(-c2cc3cc(OCc4ccccc4CC(=O)O)ccc3o2)n1	inactive	–
O=c1[nH]sc2ccccc12	inactive	–
O=c1c(-c2ccc(O)cc2)coc2cc(O)cc(O)c12	inactive	–
CCCCCCCC[Si](OCC)(OCC)OCC	inactive	–
CCCCOC(=O)CC(CC(=O)OCCCC)(OC(C)=O)C(=O)OCCCC	inactive	–
CCCCCCCCN(C)CCCCCCCC	inactive	–
CC[C@H](NC(=O)c1cc(F)ccc1NS(=O)(=O)c1cccc2cccnc12)c1ccccc1	inactive	–
CCCCCCCCCCCC[N+](C)(C)C	–	50 µM (active)
O=C1CCC(C2CCCCC2)CC1	inactive	–
O=C1c2ccccc2C(=O)N1CCc1noc(-c2ccc(CN3CCCCCC3)s2)n1	inactive	–
CC1=CC(=O)/C(=C(/C)O)C(=O)O1	inactive	–
CCO[Si](CCCNC(N)=O)(OCC)OCC	inactive	–
